Data as given in ChEMBL document CHEMBL1961873, “Compounds: GSK PKIS; Assays: Nanosyn kinase panel” (2012).
“And” between values parts separate entries of the source, which are not always exact repeats. Equal values may be shown once.

How the values were obtained:
[1] = biological target: Serine/threonine-protein kinase 26 (Homo sapiens) (UniProt Q9P289); conditions: at 1 µM;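 further: mean inhibition of MST4 kinase activity, reported from the GSK PKIS inhibitor-set screening panel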
[2] = biological target: Serine/threonine-protein kinase PAK 1 (Homo sapiens) (UniProt Q13153); conditions: at 0.1 µM
[3] = biological target: Serine/threonine-protein kinase PAK 1 (Homo sapiens) (UniProt Q13153); conditions: at 1 µM
[4] = biological target: Serine/threonine-protein kinase PAK 2 (Homo sapiens) (UniProt Q13177); conditions: at 0.1 µM
[5] = biological target: Serine/threonine-protein kinase PAK 2 (Homo sapiens) (UniProt Q13177); conditions: at 1 µM
[6] = biological target: Serine/threonine-protein kinase PAK 3 (Homo sapiens) (UniProt O75914); conditions: at 0.1 µM
[7] = biological target: Serine/threonine-protein kinase PAK 3 (Homo sapiens) (UniProt O75914); conditions: at 1 µM
[8] = biological target: Serine/threonine-protein kinase PAK 5 (Homo sapiens) (UniProt Q9P286); conditions: at 0.1 µM
[9] = biological target: Serine/threonine-protein kinase PAK 5 (Homo sapiens) (UniProt Q9P286); conditions: at 1 µM
[10] = biological target: Serine/threonine-protein kinase PAK 6 (Homo sapiens) (UniProt Q9NQU5); conditions: at 0.1 µM;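 further: mean PAK6 inhibition reported from the GSK PKIS screen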
Serine/threonine-protein kinase PAK 6 (Homo sapiens), sequence (Q9NQU5 whole entry, looked up): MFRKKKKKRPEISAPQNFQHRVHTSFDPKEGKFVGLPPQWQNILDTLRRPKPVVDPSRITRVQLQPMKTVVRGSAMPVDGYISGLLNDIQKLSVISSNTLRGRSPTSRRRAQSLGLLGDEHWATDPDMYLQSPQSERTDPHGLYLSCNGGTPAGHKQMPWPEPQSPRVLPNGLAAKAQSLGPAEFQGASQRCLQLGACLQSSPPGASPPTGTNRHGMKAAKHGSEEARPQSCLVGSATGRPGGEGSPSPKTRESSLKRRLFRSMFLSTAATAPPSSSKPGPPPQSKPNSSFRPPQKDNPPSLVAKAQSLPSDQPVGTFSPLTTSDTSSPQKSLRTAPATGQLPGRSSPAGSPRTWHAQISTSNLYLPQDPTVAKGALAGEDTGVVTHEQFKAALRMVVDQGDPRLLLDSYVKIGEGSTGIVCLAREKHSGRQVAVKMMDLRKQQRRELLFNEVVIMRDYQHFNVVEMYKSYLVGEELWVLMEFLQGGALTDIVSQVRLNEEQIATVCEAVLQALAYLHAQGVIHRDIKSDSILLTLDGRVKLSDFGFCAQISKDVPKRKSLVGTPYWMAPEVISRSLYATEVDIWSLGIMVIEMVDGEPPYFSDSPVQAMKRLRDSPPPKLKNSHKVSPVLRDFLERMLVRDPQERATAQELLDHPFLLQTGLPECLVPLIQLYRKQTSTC

Serine/threonine-protein kinase PAK 2 (Homo sapiens), sequence (Q13177 whole entry): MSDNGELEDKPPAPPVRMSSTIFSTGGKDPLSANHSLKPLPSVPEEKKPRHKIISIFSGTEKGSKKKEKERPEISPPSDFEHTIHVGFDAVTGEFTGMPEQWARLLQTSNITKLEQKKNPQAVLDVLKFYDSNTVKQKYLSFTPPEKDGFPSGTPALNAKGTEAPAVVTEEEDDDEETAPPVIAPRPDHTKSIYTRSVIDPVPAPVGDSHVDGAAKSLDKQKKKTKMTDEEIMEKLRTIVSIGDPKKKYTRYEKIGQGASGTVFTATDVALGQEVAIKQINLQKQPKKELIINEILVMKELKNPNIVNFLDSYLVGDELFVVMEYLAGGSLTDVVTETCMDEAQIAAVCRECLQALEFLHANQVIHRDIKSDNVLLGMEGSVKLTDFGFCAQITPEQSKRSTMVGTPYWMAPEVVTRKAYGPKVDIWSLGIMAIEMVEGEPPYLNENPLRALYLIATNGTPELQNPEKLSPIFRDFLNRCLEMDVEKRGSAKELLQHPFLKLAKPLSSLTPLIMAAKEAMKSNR
Serine/threonine-protein kinase PAK 1 (Homo sapiens), sequence (Q13153 whole entry): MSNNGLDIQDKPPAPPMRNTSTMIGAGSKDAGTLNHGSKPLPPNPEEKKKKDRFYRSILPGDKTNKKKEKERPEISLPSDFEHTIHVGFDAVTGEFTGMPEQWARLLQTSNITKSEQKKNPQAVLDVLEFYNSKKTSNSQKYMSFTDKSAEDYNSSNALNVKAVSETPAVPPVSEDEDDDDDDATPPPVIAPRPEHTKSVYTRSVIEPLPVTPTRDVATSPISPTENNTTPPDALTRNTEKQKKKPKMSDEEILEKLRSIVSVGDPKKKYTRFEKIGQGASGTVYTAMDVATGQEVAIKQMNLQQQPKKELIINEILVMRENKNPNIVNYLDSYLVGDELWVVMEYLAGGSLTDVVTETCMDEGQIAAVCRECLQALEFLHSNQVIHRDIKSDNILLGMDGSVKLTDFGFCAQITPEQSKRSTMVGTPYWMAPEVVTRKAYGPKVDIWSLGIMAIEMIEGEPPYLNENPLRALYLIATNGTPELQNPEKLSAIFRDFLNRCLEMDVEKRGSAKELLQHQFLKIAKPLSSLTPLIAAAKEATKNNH
Serine/threonine-protein kinase PAK 5 (Homo sapiens), sequence (Q9P286 whole entry, looked up): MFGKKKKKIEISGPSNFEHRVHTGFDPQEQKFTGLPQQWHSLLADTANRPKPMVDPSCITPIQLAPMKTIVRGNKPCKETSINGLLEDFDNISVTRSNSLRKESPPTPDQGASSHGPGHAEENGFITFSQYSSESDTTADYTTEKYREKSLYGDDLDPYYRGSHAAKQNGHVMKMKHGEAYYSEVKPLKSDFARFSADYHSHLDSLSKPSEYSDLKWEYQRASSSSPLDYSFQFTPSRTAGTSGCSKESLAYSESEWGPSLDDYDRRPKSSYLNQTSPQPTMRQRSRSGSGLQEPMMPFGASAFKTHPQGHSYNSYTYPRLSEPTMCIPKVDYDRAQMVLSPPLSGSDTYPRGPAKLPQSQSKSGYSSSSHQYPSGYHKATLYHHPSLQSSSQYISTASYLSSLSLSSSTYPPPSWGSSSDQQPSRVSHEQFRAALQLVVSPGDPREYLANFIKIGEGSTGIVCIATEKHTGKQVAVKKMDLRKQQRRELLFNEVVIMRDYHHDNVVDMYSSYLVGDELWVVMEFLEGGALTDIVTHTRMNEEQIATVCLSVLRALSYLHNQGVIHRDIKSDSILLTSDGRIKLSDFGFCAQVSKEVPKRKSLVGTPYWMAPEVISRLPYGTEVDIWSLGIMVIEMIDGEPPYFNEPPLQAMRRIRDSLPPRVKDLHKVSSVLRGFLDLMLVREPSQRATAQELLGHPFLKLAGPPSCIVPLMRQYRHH
Serine/threonine-protein kinase PAK 3 (Homo sapiens), sequence (O75914 whole entry, looked up): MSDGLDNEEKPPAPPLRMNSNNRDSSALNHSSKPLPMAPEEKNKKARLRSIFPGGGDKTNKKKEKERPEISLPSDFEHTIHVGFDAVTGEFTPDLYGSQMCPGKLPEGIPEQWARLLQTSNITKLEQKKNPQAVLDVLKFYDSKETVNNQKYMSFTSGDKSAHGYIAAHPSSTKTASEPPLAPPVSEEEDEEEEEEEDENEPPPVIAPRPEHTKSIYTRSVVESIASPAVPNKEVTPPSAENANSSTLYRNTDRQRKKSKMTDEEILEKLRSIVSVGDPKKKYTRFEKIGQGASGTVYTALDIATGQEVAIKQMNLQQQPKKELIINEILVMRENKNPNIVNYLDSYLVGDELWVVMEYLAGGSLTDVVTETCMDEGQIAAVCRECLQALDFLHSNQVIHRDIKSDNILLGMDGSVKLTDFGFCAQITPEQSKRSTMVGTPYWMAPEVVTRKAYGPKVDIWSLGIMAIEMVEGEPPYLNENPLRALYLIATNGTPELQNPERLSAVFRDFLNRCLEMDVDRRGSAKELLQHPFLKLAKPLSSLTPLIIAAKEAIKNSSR
Serine/threonine-protein kinase 26 (Homo sapiens), sequence (Q9P289 2-416 limits assumed): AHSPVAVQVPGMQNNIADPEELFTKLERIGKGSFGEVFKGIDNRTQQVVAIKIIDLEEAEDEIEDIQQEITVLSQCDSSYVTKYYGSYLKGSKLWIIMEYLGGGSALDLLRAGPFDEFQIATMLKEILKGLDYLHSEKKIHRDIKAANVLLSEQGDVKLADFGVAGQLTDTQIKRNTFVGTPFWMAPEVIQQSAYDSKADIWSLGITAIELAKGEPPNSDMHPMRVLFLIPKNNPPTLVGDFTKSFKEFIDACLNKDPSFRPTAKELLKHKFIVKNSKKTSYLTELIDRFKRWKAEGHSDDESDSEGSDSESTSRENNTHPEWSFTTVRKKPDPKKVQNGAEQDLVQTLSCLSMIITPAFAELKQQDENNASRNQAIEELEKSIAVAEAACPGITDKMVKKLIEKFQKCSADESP

SMILES | inhibition [1] | inhibition [2] | inhibition [3] | inhibition [4] | inhibition [5] | inhibition [6] | inhibition [7] | inhibition [8] [%] | inhibition [9] | inhibition [10]
Cn1c(-c2nonc2N)nc2cnccc21 | -1.1% | 5.69% | 9.42% | 1.04% | 0.39% | 3.23% | 2.69% | -1.86 | -0.53% | 3.95%
NC(=O)c1ccc2c(-c3ccnc(NCCCO)n3)c(-c3ccc(F)cc3)nn2c1 | -2.28% | 7.12% | 6.41% | 2.25% | 2.24% | 4.61% | 4.88% | 0.64 | -4.27% | 5.26%
CCS(=O)(=O)c1ccc(OC)c(Nc2ncc(-c3cccc(F)c3)o2)c1 | -0.44% | 9.43% | 11.2% | 1.97% | 2.27% | 6% | 9.2% | 7.29 | 9.85% | -7.56%
CCOc1ccc2c(-c3ccnc(Nc4cc(OC)cc(C(F)(F)F)c4)n3)cnn2n1 | 1.8% | 2.05% | 0.59% | -0.62% | 0.03% | -0.15% | -0.09% | 0.09 | 8.65% | -8.96%
CN1CCN(Cc2ccc(-c3cc4ncnc(Nc5ccc(OCc6cccc(F)c6)c(Cl)c5)c4s3)o2)CC1 | -2.57% and -0.01% | 6.52% and 11.3% | 6.39% and 9.31% | 0.62% and 1.36% | 1.83% and 3.59% | 3.14% and 6.57% | 5.4% and 6.56% | 2.6 | 5.21% | -1.82%
Cc1c2ccc(N(C)c3ccnc(Nc4cccc(S(N)(=O)=O)c4)n3)cc2nn1C | -1.81% | 7.49% | 5.47% | 3.47% | 3.15% | 4.74% | 7.28% | 1.63 | -1.02% | 2.18%
CNC(=O)c1ncccc1Nc1nc(Nc2cc3c(cc2OC)CCCN3C(=O)CN(C)C)nc2[nH]ccc12 | -5.28% | 7.85% | 7.25% | 0.92% | 1.69% | 4.29% | 5.27% | 5.25 | -0.15% | 11.4%
Cc1ccc(-c2cc3c(NC(=O)C4CC4)ncnc3o2)cc1 | -2.53% | 3.85% | 5.51% | 1.95% | 1.97% | 3.79% | 4.95% | 4.59 | -3.05% | 4.74%
O=C(O[C@H]1CN[C@H](C#Cc2cc3ncnc(Nc4ccc5c(ccn5Cc5cc(F)ccc5F)c4)c3s2)C1)N1CCOCC1 | 0.81% | 9.36% | 8.97% | 2.13% | 2.48% | 5.02% | 5.53% | -0.09 | -5.06% | -1.93%
COc1cccc(Nc2nccc(-c3cnn4ncccc34)n2)c1 | 3.21% | 2.05% | 2.16% | 1% | 2.62% | 1.1% | 1.63% | 8.25 | 5.51% | 1.43%
CS(=O)(=O)Nc1ccc(-c2ccc3c(NC(=O)C4CC4)n[nH]c3c2)cc1 | -2.98% | 3.5% | 5.34% | 1.62% | 1.36% | 3.41% | 4.16% | -0.3 | 0.91% | 0.76%
CCCNc1cccc(-n2ncc3c(N/N=C/c4ccncc4)ncnc32)c1 | -1.3% | -0.99% | -0.69% | 0.12% | -0.31% | 1.59% | 1.61% | 8.4 | 5.05% | 16.9%
Fc1cccc(COc2ccc(Nc3ncncc3C#Cc3ccccc3)cc2Cl)c1 | 0.47% | 4.22% | 6.2% | 1.86% | 2.71% | 4.76% | 5.44% | 1.61 | 0.61% | 1.93%
N#Cc1cccc(Nc2ncc(-c3ccccc3)o2)c1 | -0.74% | -2.44% | -0.39% | 0.33% | -0.77% | 2.61% | 2.5% | -5.2 | 1% | 3.79%
CNC(=O)c1cncc(/C=C/c2ccccc2C)c1 | 2.47% | 4.67% | 7.54% | 2.06% | 2.02% | 4.95% | 5.93% | 15.4 | 4.8% | -2.91%
CN1CCC(C(=O)Nc2n[nH]c3nc(-c4ccc(O)cc4)c(Br)cc23)CC1 | 21.2% and 19.8% | 7.92% and -0.37% | 5.42% and 3.31% | 0.62% and -0.51% | 1.42% and -0.53% | 4.2% and 1.97% | 5.02% and 1.71% | -5.26 | -8.73% and 0.52% | -2.46% and -9.85%

SMILES | inhibition [1] | inhibition [2] | inhibition [3] | inhibition [4] | inhibition [5] | inhibition [6] | inhibition [7] | inhibition [8] [%] | inhibition [9] | inhibition [10]
COc1cc(Nc2ncc(-c3ccccc3)o2)cc(OC)c1 | -4.28% | 6.86% | 6.69% | 1.76% | 1.6% | 4.74% | 3.26% | 2.83 | 4.51% | 0.07%
COc1cc(N2CCN(C(C)C)CC2)ccc1Nc1nc(Nc2cccc3ncccc23)c2cc[nH]c2n1 | 1.78% | 0.3% | -1.25% | 0.87% | -0.27% | -1.68% | -0.48% | -2.43 | -1.65% | 1.57%
CS(=O)(=O)Nc1ccc(-c2cc(-c3ccccc3)cc(C(N)=O)c2N)cc1 | -0.88% | 4.98% | 4.78% | -0.21% | -0.16% | 0.92% | 3.38% | 1.42 | 0.16% | -9.24%
COc1cc2c(cc1Nc1nc(Nc3cccc(F)c3C(N)=O)c3cc[nH]c3n1)N(C(=O)CN1CCN(C(C)C)CC1)CC2 | 2.14% | 5.25% | 8.11% | 1.01% | 1.35% | 2.21% | 5.46% | 2.45 | 3.7% | -9.4%
COc1ccc(-c2nn3ncccc3c2-c2ccnc(Nc3ccc(F)c(F)c3)n2)cc1 | 0.76% | 3.1% | 5.49% | 1.93% | 0.93% | 2.36% | 5.12% | 3.31 | 0.77% | 5.78%
CS(=O)(=O)CCNCc1ccc(-c2ccc3ncnc(Nc4ccc(OCc5cccc(C(F)(F)F)c5)cc4)c3c2)o1 | 0.42% | 8.38% | 7.33% | 1.38% | 3.12% | 5.6% | 9.88% | 4.72 | 5.29% | -8.96%
CC1=C(C(=O)Nc2ccc3[nH]ncc3c2)C(c2ccc(F)cc2)N=C(c2ccc(C(F)(F)F)nc2)N1 (stereo not given) | -0.15% | 2.26% | 3.97% | 0.86% | 0.19% | 1.4% | 0.67% | 5.14 | -1.73% | 8.32%
COC(=O)Nc1nc2cc(Oc3ccc(NC(=O)Nc4ccccc4)cc3)ccc2[nH]1 | 0.25% | 0.78% | 3.46% | 1.73% | 0.63% | 3.68% | 4.15% | -3.58 | -3.97% | -4.28%
CN(c1ccc(NC(=O)NCCN2CCOCC2)cc1)c1ccnc(Nc2ccc(CS(C)(=O)=O)cc2)n1 | 0.96% | 4.31% | 4.43% | 2.52% | 1.58% | 4.14% | 3.94% | 12.2 | 13.5% | 3.99%
CN1CCC(n2cnc(-c3ccc(F)cc3)c2-c2ccnc(NCCO)n2)CC1 | 1.34% | 5.86% | 7.1% | 2.03% | 2.52% | 3.99% | 3.76% | 0.7 | 1.35% | 3.38%
CS(=O)(=O)CCNCc1ccc(-c2ccc3ncnc(Nc4ccc(OCc5ccccc5)cc4)c3c2)o1 | 1.34% | 6.85% | 5.65% | 0.34% | -0.94% | 3.86% | 3.33% | 3.91 | 2.57% | -3.53%
CCS(=O)(=O)c1ccc(OC)c(Nc2ncc(-c3cccc(C(C)=O)c3)o2)c1 | 1.58% | 8.45% | 1.48% | 2.47% | 1.36% | -0.54% | 3.98% | 7.26 | 8.72% | 7.53%
CCN1CCC(C(=O)Nc2n[nH]c3nnc(-c4cccc(F)c4F)cc23)CC1 | 0.11% | -3.4% | -3.06% | -1.1% | -2.04% | -0.81% | -0.69% | 0 | 1.08% | -5.45%
O=C(Nc1n[nH]c2nnc(-c3cccnc3)cc12)C1CC1 | 1.72% | -0.56% | 2.67% | -0.8% | -0.23% | -0.23% | 0.64% | -4.39 | -1.42% | -7.92%
O=C(O[C@H]1CN[C@H](C#Cc2cc3ncnc(Nc4ccc(OCc5cccc(F)c5)c(Cl)c4)c3s2)C1)N1CCOCC1 | -0.1% | 8.7% | 7.32% | 1.91% | 2.46% | 6.61% | 6.74% | 6.46 | 0.44% | -7.35%
